HT1080-NT tox: qHTS for induction of synthetic lethality in tumor cells producing 2HG: qHTS for the HT-1080-NT fibrosarcoma cell line. AID 686970, 2013. Potency, µM (top dose mostly 46.1 µM), for the others: at the top dose activity, negative = less viability, actives largely listed as cytotoxic. 360,000 compounds, 1.6% hits. HT-1080-NT fibrosarcoma viability, CellTiter-Glo ATP luminescence, 48 h;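 further: NT is the 2HG producing partner of a matched IDH1 knockdown line; potency means the concentration at half of the fitted maximal effect; 0% = DMSO-treated cells and -100% = media-only wells without cells; nearly all actives have a fitted effect of over 55% in size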
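Compounds were tested in concentration-response format on HT-1080-NT cells for 48 hours at 37 degrees C. Cell viability came from CellTiter-Glo luminescence; curves were classified by r2, response magnitude and activity.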
IL1B secr inh: qHTS for Inhibitors of Inflammasome Signaling: IL-1-beta AlphaLISA Primary Screen | THP-1 LPS/ATP IL-1B secretion, AlphaLISA, 16 h; active compounds read low | 360,000 compounds, 4.7% hits | activity change, % at 57.5 µM; in the data active means activity change below about -50%; inconclusive means mostly about -30% to -49%
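Secreted IL-1B measured by AlphaLISA bead assay after 16 h compound exposure of THP-1 cells; compounds (final up to 57.5 uM) added 1 h before LPS (250 ng/mL) and ATP (1.25 mM) stimulation; lower signal means less secretion.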
HT1080 IDH1KD tx: qHTS for induction of synthetic lethality in tumor cells producing 2HG: qHTS for the HT-1080-IDH1KD cell line | HT-1080 IDH1 knockdown viability, ATP luminescence, 48 h | Potency, µM (doses to about 46.1 µM), inactives show at the top dose activity, negative = toxicity, usual class: cytotoxic | 360,000 compounds, 2% hits | AID 686971, 2013;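 further: potency means the concentration at half of the fitted maximal effect; 0% = DMSO wells and -100% = cell-free medium wells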
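Cytotoxicity counter-line: IDH1KD HT-1080, 48 h, CellTiter-Glo. Curves classed by r2, magnitude and activity.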
DT40 TDP1 CPT: qHTS for Inhibitors of human tyrosyl-DNA phosphodiesterase 1 (TDP1): qHTS in cells in presence of CPT. chicken DT40 Tdp1-/-;hTDP1 cells + 20 nM CPT, ATP luminescence, 48 h. Potency, µM (top dose mostly 46.2 µM), for the others: at the highest dose activity change, negative = growth inhibition, hits mostly inhibitors. AID 686979, 2013. 420,000 compounds, 12% hits; further: potency means the concentration at half of the fitted maximal effect; nearly all actives have a fitted effect of over 55% in size
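Cell growth measured by CellTiter-Glo luminescence after a minimum 48 h, 37 C compound exposure with 20 nM CPT in Tdp1-knockout DT40 cells stably expressing hTDP1, seeded 400/well; qHTS titration format.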
DT40 TDP1 no CPT: qHTS for Inhibitors of human tyrosyl-DNA phosphodiesterase 1 (TDP1): qHTS in cells in absence of CPT; DT40 Tdp1-/- hTDP1 cells, no CPT, ATP luminescence, 48 h; Potency, µM (series often up to 46.2 µM), inactives show at the highest dose activity change, negative = growth inhibition, hits mostly inhibitors; 420,000 compounds, 15% hits; AID 686978, 2013; further: potency means the concentration at half of the fitted maximal effect; nearly all actives have a fitted effect of over 55% in size
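No-CPT arm: Tdp1-/-;hTDP1 DT40 cells (400/well) plus compounds, incubated ≥48 hr at 37 °C. Readout CellTiter-Glo luminescence.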
ALOX12 inh: Primary qHTS assay for inhibitors of human arachidonate 12S-lipoxygenase (ALOX12): Round 2; purified 12hLO, xylenol orange hydroperoxide absorbance; Potency, µM (highest dose often 108 µM), for inactives: at the top dose activity change, negative = inhibition, hits mostly inhibitors; 580,000 compounds, 1.1% hits; AID 1671190, 2021; further: potency means the concentration at half of the fitted maximal effect
Target sequence (P18054 whole entry, looked up): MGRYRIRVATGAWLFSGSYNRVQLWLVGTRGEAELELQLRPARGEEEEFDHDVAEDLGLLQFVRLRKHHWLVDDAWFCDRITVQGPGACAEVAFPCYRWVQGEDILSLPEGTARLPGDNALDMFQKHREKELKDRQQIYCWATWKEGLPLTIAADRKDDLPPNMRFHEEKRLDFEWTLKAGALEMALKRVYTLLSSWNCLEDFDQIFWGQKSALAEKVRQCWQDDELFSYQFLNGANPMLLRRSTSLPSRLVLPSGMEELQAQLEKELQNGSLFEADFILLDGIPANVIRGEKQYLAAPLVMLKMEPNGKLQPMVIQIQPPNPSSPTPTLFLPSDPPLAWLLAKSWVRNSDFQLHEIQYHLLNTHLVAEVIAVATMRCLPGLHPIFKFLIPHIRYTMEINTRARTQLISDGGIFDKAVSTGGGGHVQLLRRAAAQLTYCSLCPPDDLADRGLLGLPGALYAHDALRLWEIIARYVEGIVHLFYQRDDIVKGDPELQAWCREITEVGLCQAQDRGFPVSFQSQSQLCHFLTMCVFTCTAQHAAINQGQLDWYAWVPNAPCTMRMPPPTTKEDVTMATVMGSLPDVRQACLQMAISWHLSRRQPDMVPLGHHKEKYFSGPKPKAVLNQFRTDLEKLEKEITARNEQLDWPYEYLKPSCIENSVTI
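Purified human 12hLO at 150 nM in 25 mM Hepes, 0.01% Triton X-100, pH 7.0, preincubated 15 min at room temperature with compound. Reaction started with 40 uM arachidonic acid, 30 min at room temperature. Hydroperoxide measured by Fe-xylenol orange, 573/405 nm absorbance ratio.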
An asterisk follows results filed as active; ! = not active in a repeat; [ ] = dose if it differs, or a comment. This excerpt belongs to a sample that is enriched for hits. Unless noted, the call rests on the fitted dose curve; in most records, active means well fitted curve in the direction sought with a large enough effect; inconclusive means small, poorly fitted or top-dose-only effect, or another doubt; inactive means no such curve, though single readings can be large; an effect the other way counts as inactive or inconclusive. Unless noted, on the % scale 0 is the no-effect control and ±100 the full control effect.

`COCc1[nH]nc2c1C(c1ccnc3ccccc13)C(C#N)=C(N)O2` (stereo not drawn) gave HT1080-NT tox -3%, IL1B secr inh -25, HT1080 IDH1KD tx 8%, DT40 TDP1 CPT 18µM*, DT40 TDP1 no CPT 9.2µM* and ALOX12 inh -3%.
Screening C/C(Cn1nnc([N+](=O)[O-])n1)=N\NC(=O)c1ccc(O)cc1O returned HT1080-NT tox 23µM*, IL1B secr inh 4, HT1080 IDH1KD tx 18µM*, DT40 TDP1 CPT inconclusive, DT40 TDP1 no CPT inconclusive and ALOX12 inh 21%.
Screening Cc1cccc(N2CCN(CCCNc3ncnc4onc(-c5ccc(F)cc5)c34)CC2C)c1 (stereo not drawn) returned DT40 TDP1 CPT inconclusive, DT40 TDP1 no CPT 21µM* and ALOX12 inh inconclusive.
Screening Cc1ccc(OCCNc2cc(N3CCN(CCO)CC3)ccc2[N+](=O)[O-])cc1C returned HT1080-NT tox inconclusive, IL1B secr inh inconclusive, HT1080 IDH1KD tx inconclusive, DT40 TDP1 CPT inconclusive, DT40 TDP1 no CPT 29µM* and ALOX12 inh inconclusive.
Screening COCCn1c(=O)c2c(nc(-n3nc(C)cc3C)n2Cc2ccc(F)cc2)n(C)c1=O returned ALOX12 inh 28%.
Screening CSc1ccc(Cl)c(C(=O)OCC(=O)OC2CC(C)CCC2C(C)C)c1 (stereo not drawn) returned ALOX12 inh -1%.
COc1ccccc1-n1ccn2c(SCC(=O)N3CCN(c4ccccc4F)CC3)nnc2c1=O was read as ALOX12 inh -5%.
For CCn1c(=O)n(CC(=O)N(C)CC(=O)Nc2ccccc2Br)c2ccccc21 the results were ALOX12 inh -9%.
Screening CCN1CCCC2(Cc3ccccc3CN(C(C)=O)C2)C1 (stereo not drawn) returned ALOX12 inh 9%[12.5 µM].
Cn1c(=O)n(C)c2cc(NC(=O)CSc3nnc(-c4ccccc4O)n3-c3ccccc3)ccc21 was read as HT1080-NT tox -19%, IL1B secr inh -9, HT1080 IDH1KD tx -13%, DT40 TDP1 CPT 18µM*, DT40 TDP1 no CPT inconclusive and ALOX12 inh 17%.
Screening O=S(=O)(c1cccc(Cl)c1)N1CCN(Cc2coc(-c3cccs3)n2)CC1 returned ALOX12 inh -28%.
O=C(CC1(O)C(=O)Nc2cc(Cl)cc(Cl)c21)c1ccncc1 (stereo not drawn) was read as HT1080-NT tox -1%, IL1B secr inh -100*, HT1080 IDH1KD tx inconclusive, DT40 TDP1 CPT inconclusive, DT40 TDP1 no CPT inconclusive and ALOX12 inh 5%.
O=C(CSc1n[nH]c(-c2ccncc2)n1)Nc1ccccc1C(F)(F)F was read as HT1080-NT tox 6%, IL1B secr inh 32, HT1080 IDH1KD tx 5%, DT40 TDP1 CPT 18µM*, DT40 TDP1 no CPT 10µM* and ALOX12 inh 0%.
COc1cccc(-n2nc(C(=O)Nc3cccc(C(F)(F)F)c3)c3ccccc3c2=O)c1 was read as ALOX12 inh -2%.
`O=C(NCC1CCCN1S(=O)(=O)c1cccs1)C(=O)Nc1ccc(F)cc1F` (stereo not drawn) gave HT1080-NT tox -3%, IL1B secr inh 1, HT1080 IDH1KD tx 0%, DT40 TDP1 CPT inconclusive, DT40 TDP1 no CPT inconclusive and ALOX12 inh -10%.
`O=C(O)c1ccc(NC2(C(=O)O)CCCC2)cc1` gave HT1080-NT tox 12%, IL1B secr inh -6, HT1080 IDH1KD tx 8%, DT40 TDP1 CPT -6%, DT40 TDP1 no CPT 1% and ALOX12 inh 14µM*.
Screening O=C(NCC1CCCO1)c1cnn2c1NC(c1ccccc1)CC2C(F)(F)F (stereo not drawn) returned HT1080-NT tox 5%, IL1B secr inh -6, HT1080 IDH1KD tx 7%, DT40 TDP1 CPT -10%, DT40 TDP1 no CPT -14% and ALOX12 inh 5%.
`CN(C)CCCn1c2c(c(SCC(=O)Nc3cccc4ccccc34)nc1=O)CCCC2` gave HT1080-NT tox -4%, IL1B secr inh -97*, HT1080 IDH1KD tx -6%, DT40 TDP1 CPT -6%, DT40 TDP1 no CPT -16% and ALOX12 inh 1%.
CC(=O)NC(c1cccc(F)c1)c1nc(-c2cccc(C(=O)O)c2)cs1 (stereo not drawn) was read as HT1080-NT tox 3%, IL1B secr inh -11, HT1080 IDH1KD tx 5%, DT40 TDP1 CPT 12%, DT40 TDP1 no CPT -5% and ALOX12 inh 0%.
`CN(C(=O)COC(=O)c1ccc([N+](=O)[O-])cc1)c1ccccc1` gave HT1080-NT tox 11%, IL1B secr inh -11, HT1080 IDH1KD tx 18%, DT40 TDP1 CPT 5%, DT40 TDP1 no CPT -25% and ALOX12 inh 0%.
`Cc1nc(CN2CC3(CCN(C)C3)c3cc(C(=O)Nc4ccc(F)cc4)ccc32)cs1` (stereo not drawn) gave ALOX12 inh 18%[176 µM].
CCOc1ccccc1NC(=S)Nc1ncccc1C was read as HT1080-NT tox inconclusive, IL1B secr inh -28, HT1080 IDH1KD tx inconclusive, DT40 TDP1 CPT inconclusive, DT40 TDP1 no CPT 29µM* and ALOX12 inh 11µM*.
CS(=O)(=O)N1CCC(CC(=O)N2CC=C(c3ccccc3)CC2)C1 (stereo not drawn) was read as ALOX12 inh 30%.
NC(c1csc(Nc2nncc3ccccc23)n1)C1CCCCC1 (stereo not drawn) was read as HT1080-NT tox 21µM*, IL1B secr inh -78*, HT1080 IDH1KD tx 23µM*, DT40 TDP1 CPT 5.8µM*, DT40 TDP1 no CPT 5.8µM* and ALOX12 inh inconclusive.

Source: PubChem
